# Source: PubChem BioAssay AID1159580 (chemical genetic matrix, 2015)
# The campaign covered roughly 5,500 compounds. About 2,000 (36%) were called active. Not shown: some 18% with an inconclusive outcome. Some of the results follow. Unmarked numbers belong to inactive results. Rule as the data show it: active = normalized growth mostly below about 0.91 (no sharp cut-off); inconclusive = no clear call, values can overlap the other calls; inactive = mostly above about 0.92.
# Test: chemical genetic growth profiling, strain panel (AID 1159580);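 also: tested at 20 µM; growth read once vehicle control cultures reached saturation at 30 °C; 1 = growth at the plate median or of vehicle wells; lower values mean less growth of the strain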
# Settings: growth OD
compound,measurement,setting,value
COc1cc(OC)c2c(OC)c(-c3ccc4c(c3)OCO4)c(=O)oc2c1,normalized growth,"S. cerevisiae deletion strains, locus YJR075W, strain HOC1, hits give low values",0.972
same,normalized growth,"S. cerevisiae deletion strains, locus YKL009W, strain mrt4, hits give low values",1
same,normalized growth,"S. cerevisiae deletion strains, locus YKL068W, hits give low values",0.984
same,normalized growth,"S. cerevisiae deletion strains, locus YKL085W, strain MDH1 (second series), hits give low values",0.99
same,normalized growth,"S. cerevisiae deletion strains, locus YKL085W, strain MDH1, hits give low values",0.99
same,normalized growth,"S. cerevisiae deletion strains, locus YKL160W, strain elf1, hits give low values",0.931
same,normalized growth,"S. cerevisiae deletion strains, locus YKL190W, strain CNB1, hits give low values",0.984
same,normalized growth,"S. cerevisiae deletion strains, locus YKR001C, strain vps1, hits give low values",0.927
same,normalized growth,"S. cerevisiae deletion strains, locus YKR026C, strain gcn3, hits give low values",0.992
same,normalized growth,"S. cerevisiae deletion strains, locus YKR091W, strain srl3, hits give low values",0.978
same,normalized growth,"S. cerevisiae deletion strains, locus YLL001W, strain dnm1, hits give low values",0.97
same,normalized growth,"S. cerevisiae deletion strains, locus YLL026W, hits give low values",0.979
same,normalized growth,"S. cerevisiae deletion strains, locus YLL041C, strain sdh2, hits give low values",0.987
same,normalized growth,"S. cerevisiae deletion strains, locus YLR027C, strain aat2, hits give low values",0.934
same,normalized growth,"S. cerevisiae deletion strains, locus YLR039C, strain RIC1, hits give low values",0.865
same,normalized growth,"S. cerevisiae deletion strains, locus YLR058C, strain SHM2, hits give low values",0.99
same,normalized growth,"S. cerevisiae deletion strains, locus YLR102C, strain apc9, hits give low values",1
same,normalized growth,"S. cerevisiae deletion strains, locus YLR113W, strain HOG1, hits give low values",0.917
same,normalized growth,"S. cerevisiae deletion strains, locus YLR221C, strain rsa3, hits give low values",0.943
same,normalized growth,"S. cerevisiae deletion strains, locus YLR258W, strain gsy2, hits give low values",0.959
same,normalized growth,"S. cerevisiae deletion strains, locus YLR262C, strain YPT6 (second series), hits give low values",0.783 (active)
same,normalized growth,"S. cerevisiae deletion strains, locus YLR262C, strain YPT6, hits give low values",0.879
same,normalized growth,"S. cerevisiae deletion strains, locus YLR268W, strain sec22, hits give low values",0.946
same,normalized growth,"S. cerevisiae deletion strains, locus YLR320W, strain mms22, hits give low values",0.867 (active)
same,normalized growth,"S. cerevisiae deletion strains, locus YLR330W, strain CHS5, hits give low values",0.991
same,normalized growth,"S. cerevisiae deletion strains, locus YLR342W, strain FKS1 (second series), hits give low values",0.952
same,normalized growth,"S. cerevisiae deletion strains, locus YLR342W, strain FKS1, hits give low values",0.957
same,normalized growth,"S. cerevisiae deletion strains, locus YLR357W, strain rsc2, hits give low values",0.997
same,normalized growth,"S. cerevisiae deletion strains, locus YLR370C, strain arc18, hits give low values",0.981
same,normalized growth,"S. cerevisiae deletion strains, locus YLR371W, strain rom2, hits give low values",0.984
same,normalized growth,"S. cerevisiae deletion strains, locus YLR384C, strain iki3, hits give low values",0.977
same,normalized growth,"S. cerevisiae deletion strains, locus YLR418C, strain cdc73, hits give low values",0.849
same,normalized growth,"S. cerevisiae deletion strains, locus YML016C, strain PPZ1, hits give low values",0.985
same,normalized growth,"S. cerevisiae deletion strains, locus YML032C, strain rad52, hits give low values",0.995
same,normalized growth,"S. cerevisiae deletion strains, locus YML120C, strain ndi1, hits give low values",0.998
same,normalized growth,"S. cerevisiae deletion strains, locus YML124C, strain tub3, hits give low values",0.986
same,normalized growth,"S. cerevisiae deletion strains, locus YMR058W, strain fet3, hits give low values",0.962
same,normalized growth,"S. cerevisiae deletion strains, locus YMR078C, strain ctf18, hits give low values",0.991
same,normalized growth,"S. cerevisiae deletion strains, locus YMR125W, strain sto1, hits give low values",1
same,normalized growth,"S. cerevisiae deletion strains, locus YMR129W, hits give low values",0.989
same,normalized growth,"S. cerevisiae deletion strains, locus YMR205C, strain PFK2, hits give low values",0.866 (active)
same,normalized growth,"S. cerevisiae deletion strains, locus YMR223W, strain ubp8, hits give low values",0.981
same,normalized growth,"S. cerevisiae deletion strains, locus YMR231W, strain pep5, hits give low values",0.973
same,normalized growth,"S. cerevisiae deletion strains, locus YMR263W, strain SAP30, hits give low values",0.966
same,normalized growth,"S. cerevisiae deletion strains, locus YMR307W, strain GAS1, hits give low values",0.905
same,normalized growth,"S. cerevisiae deletion strains, locus YNL067W, strain RPL9B, hits give low values",0.99
same,normalized growth,"S. cerevisiae deletion strains, locus YNL071W, strain lat1, hits give low values",0.816 (active)
same,normalized growth,"S. cerevisiae deletion strains, locus YNL128W, strain TEP1, hits give low values",1
same,normalized growth,"S. cerevisiae deletion strains, locus YNL153C, strain GIM3, hits give low values",0.988
same,normalized growth,"S. cerevisiae deletion strains, locus YNL183C, strain NPR1, hits give low values",0.888
same,normalized growth,"S. cerevisiae deletion strains, locus YNL209W, strain ssb2, hits give low values",0.987
same,normalized growth,"S. cerevisiae deletion strains, locus YNL233W, strain BNI4, hits give low values",0.965
same,normalized growth,"S. cerevisiae deletion strains, locus YNL248C, strain rpa49, hits give low values",0.978
same,normalized growth,"S. cerevisiae deletion strains, locus YNL250W, strain rad50, hits give low values",0.997
same,normalized growth,"S. cerevisiae deletion strains, locus YNL271C, strain bni1, hits give low values",0.987
same,normalized growth,"S. cerevisiae deletion strains, locus YNL298W, strain CLA4, hits give low values",0.997
same,normalized growth,"S. cerevisiae deletion strains, locus YNL307C, strain MCK1, hits give low values",0.792 (active)
same,normalized growth,"S. cerevisiae deletion strains, locus YNL322C, strain KRE1 (second series), hits give low values",0.993
same,normalized growth,"S. cerevisiae deletion strains, locus YNL322C, strain KRE1, hits give low values",0.993
same,normalized growth,"S. cerevisiae deletion strains, locus YNR049C, strain mso1, hits give low values",0.992
same,normalized growth,"S. cerevisiae deletion strains, locus YNR052C, strain pop2, hits give low values",0.991
same,normalized growth,"S. cerevisiae deletion strains, locus YOL006C, strain TOP1, hits give low values",0.89
same,normalized growth,"S. cerevisiae deletion strains, locus YOL012C, strain htz1",0.711
same,normalized growth,"S. cerevisiae deletion strains, locus YOL147C, strain pex11, hits give low values",0.985
same,normalized growth,"S. cerevisiae deletion strains, locus YOR001W, strain rrp6, hits give low values",0.991
same,normalized growth,"S. cerevisiae deletion strains, locus YOR061W, strain CKA2, hits give low values",0.989
same,normalized growth,"S. cerevisiae deletion strains, locus YOR069W, strain VPS5, hits give low values",0.988
same,normalized growth,"S. cerevisiae deletion strains, locus YOR070C, strain gyp1, hits give low values",0.977
same,normalized growth,"S. cerevisiae deletion strains, locus YOR080W, strain dia2, hits give low values",0.989
same,normalized growth,"S. cerevisiae deletion strains, locus YOR083W, strain WHI5, hits give low values",0.937
same,normalized growth,"S. cerevisiae deletion strains, locus YOR106W, strain vam3, hits give low values",0.957
same,normalized growth,"S. cerevisiae deletion strains, locus YOR136W, strain idh2, hits give low values",0.99
same,normalized growth,"S. cerevisiae deletion strains, locus YOR144C, strain elg1, hits give low values",0.982
same,normalized growth,"S. cerevisiae deletion strains, locus YOR184W, strain ser1, hits give low values",0.891
same,normalized growth,"S. cerevisiae deletion strains, locus YOR231W, strain MKK1, hits give low values",0.943
same,normalized growth,"S. cerevisiae deletion strains, locus YOR265W, strain rbl2, hits give low values",0.981
same,normalized growth,"S. cerevisiae deletion strains, locus YOR270C, strain vph1, hits give low values",0.835
same,normalized growth,"S. cerevisiae deletion strains, locus YOR290C, strain snf2, hits give low values",0.932
same,normalized growth,"S. cerevisiae deletion strains, locus YOR316C, strain cot1, hits give low values",0.983
same,normalized growth,"S. cerevisiae deletion strains, locus YPL051W, strain arl3, hits give low values",0.899 (active)
same,normalized growth,"S. cerevisiae deletion strains, locus YPL055C, strain LGE1, hits give low values",0.949
same,normalized growth,"S. cerevisiae deletion strains, locus YPL078C, strain atp4, hits give low values",0.945
same,normalized growth,"S. cerevisiae deletion strains, locus YPL106C, strain sse1, hits give low values",0.945
same,normalized growth,"S. cerevisiae deletion strains, locus YPL240C, strain hsp82, hits give low values",0.984
same,normalized growth,"S. cerevisiae deletion strains, locus YPL241C, strain CIN2, hits give low values",0.992
same,normalized growth,"S. cerevisiae deletion strains, locus YPL256C, strain CLN2, hits give low values",0.959
same,normalized growth,"S. cerevisiae deletion strains, locus YPR119W, strain clb2, hits give low values",0.97
same,normalized growth,"S. cerevisiae deletion strains, locus YPR141C, strain kar3, hits give low values",1
same,normalized growth,"S. cerevisiae deletion strains, locus YPR163C, strain tif3, hits give low values",0.969
same,normalized growth,"S. cerevisiae deletion strains, locus YPR167C, strain met16, hits give low values",0.989
same,normalized growth,"S. cerevisiae deletion strains, strain wtn01, hits give low values",0.968
same,normalized growth,"S. cerevisiae strains, strain wild type, hits give low values",0.982
